Shown are actives, neighbours in structure and some others; about 4.7% of the full set was active somewhere.
ATG4B inhibitor: ATG4B (human) cysteine protease inhibition; inhibition, % at 8.33 µM; ATG4B cleavage of LC3-PLA2, NBD-HPC fluorescence, 1 h; 0.51% of 340,000 active; Q9Y4P1; in the data active = inhibition above about 40%
Target sequence (Q9Y4P1 whole entry, looked up): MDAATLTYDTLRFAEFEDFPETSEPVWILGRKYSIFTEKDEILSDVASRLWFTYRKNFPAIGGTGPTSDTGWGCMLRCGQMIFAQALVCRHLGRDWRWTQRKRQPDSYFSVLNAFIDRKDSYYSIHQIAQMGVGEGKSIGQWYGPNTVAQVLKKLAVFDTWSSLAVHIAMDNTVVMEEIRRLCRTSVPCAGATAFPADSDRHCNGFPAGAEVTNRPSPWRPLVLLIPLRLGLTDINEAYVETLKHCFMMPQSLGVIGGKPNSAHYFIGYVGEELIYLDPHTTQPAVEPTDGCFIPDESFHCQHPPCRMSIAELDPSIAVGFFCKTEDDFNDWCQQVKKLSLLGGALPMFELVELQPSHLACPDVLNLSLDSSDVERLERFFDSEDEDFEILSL
TIM10 inh: TIM10 yeast growth inhibition | S. cerevisiae TIM10 strain growth, BacTiter-Glo luminescence, 24 h | inhibition, % at 10 µM | 1.4% of 330,000 active;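 active = inhibition of 40% or more at the single tested concentration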;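 also: wild-type TIM10 isogenic control strain grown at permissive 25 °C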
SKKanGAS inh: SKKanGAS growth inhibition. S. pyogenes SKKanGAS, kanamycin growth, BacTiter-Glo, 6 h. 1.3% of 300,000 active. inhibition, % at 7.5 µM. AID 1662;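 active = mean replicate score, as percent of positive control median, at least 50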;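 also: strain carries kanamycin resistance gene driven by streptokinase promoter and grows in 40 µg/ml kanamycin; loss of luminescence reflects streptokinase promoter inhibition or plain growth inhibition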
PfHsp90 set2: reduces growth (ATP signal) of yeast expressing P. falciparum Hsp90; 0.32% of 310,000 active; inhibition, % at 9.4 µM; S. cerevisiae expressing PfHsp90, BacTiter-Glo ATP, 48 h; yeast lacking PDR1 and PDR3 efflux regulators;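 active = every replicate shows inhibition above about 80%, whatever the replicate mean, limit read from the data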
tim10-1 inh: inhibits growth of tim10-1 mutant yeast | S. cerevisiae tim10-1 ts strain growth, BacTiter-Glo, 24 h | inhibition, % at 20 µM | 2.2% of 330,000 active;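 active = inhibition of at least 40%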;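 also: mutant grown at 25 °C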
tim23-1 inh: growth inhibitors of tim23-1 mutant yeast. 1.3% of 330,000 active. inhibition, % at 20 µM. S. cerevisiae tim23-1 growth, BacTiter-Glo luminescence, 24 h. AID 463212;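 active = growth inhibition of the mutant yeast at or above 50%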;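 also: temperature-sensitive mutant grown at 25 °C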
Numbers stand for hits; - = inactive; . = no result shown.

SMILES | ATG4B inhibitor | TIM10 inh | SKKanGAS inh | PfHsp90 set2 | tim10-1 inh | tim23-1 inh
Clc1cccc(Nc2ncnc3c2cnn3-c2ccccc2)c1 | - | - | 63.5 | - | - | -
CC(C)CSC1=NSC2=NC(=O)/C(=C\c3cccs3)C(=N)N12 | - | - | - | - | - | -
O=C(Nc1cc(Sc2nc3ccccc3s2)cc([N+](=O)[O-])c1)c1ccccc1 | - | - | - | - | - | -
Cc1cccc(N2CCN(S(=O)(=O)c3c(C)noc3/C=C/N(C)C)CC2)c1C | - | - | - | 111.4 | - | -
O=S(=O)(N/N=C/c1ccc(Cl)cc1)c1ccc(Cc2ncc(C(F)(F)F)cc2Cl)s1 | - | - | 50 | - | - | -
Oc1ccc2ccccc2c1CN1CCN(c2ccccc2F)CC1 | - | - | - | - | - | -
CCOC(=O)C1=CN(Cc2cccc(Br)c2)S(=O)(=O)N(CC)C1C (stereo not given) | - | - | . | - | - | -
O=C(CCS(=O)(=O)c1ccccc1)Nc1nc(-c2ccc(F)cc2)cs1 | - | - | - | - | - | -
COc1ccc(/C=N/NC(=O)c2cc(C(C)(C)C)[nH]n2)cc1COc1ccc(F)cc1F | - | - | 60.5 | . | - | -
Oc1nc(Nc2ccc(F)cc2)sc1/C=C1\C=Nc2ccccc21 | - | - | 55.4 | - | - | -
Cc1ccc(-c2csc3ncn(CC#N)c(=O)c23)cc1 | - | - | - | - | - | -
CCOc1ccc(/C=C2/Sc3ccc(C(=O)NCC4CCCO4)cc3N(C)C2=O)cc1OC (stereo not given) | - | - | - | - | - | -
Cc1ccc(N/N=C(\C#N)C(N)=S)c(C)c1 | - | . | 59.9 | 100.7 | . | .
Cc1cc(C)nc(SCC(=O)NC2=NN=C(c3ccc(Br)cc3)CS2)n1 | - | - | 99.0 | . | - | -
Cn1cc(/C=C2\SC(=S)N(NC(=O)c3cccc(Cl)c3)C2=O)c2ccccc21 | - | . | . | - | . | .
CO[C@H]1C=CO[C@@]2(C)Oc3c(C)c(O)c4c(O)c(c5c(nc6cc(C)ccn65)c4c3C2=O)NC(=O)C(C)=CC=C[C@H](C)[C@H](O)[C@@H](C)[C@@H](O)[C@@H](C)[C@H](OC(C)=O)[C@@H]1C | . | - | 105 | . | - | -
NCCOc1ccccc1Cc1ccccc1 | - | - | - | - | - | -
Cc1onc(-c2ccccc2)c1C(=O)NC(=S)NNC(=O)c1cc(-c2ccc(F)cc2)n[nH]1 | - | - | 119.2 | - | - | -
CN1/C(=C/C(=O)COC(=O)C2COc3ccccc3O2)C(C)(C)c2ccccc21 (stereo not given) | - | . | . | - | . | .
CCc1nnc(NC(=O)c2ccc(S(=O)(=O)N(C)c3ccccc3)cc2)o1 | - | - | 52.1 | - | - | -
Cc1ccc2nc(N3C(=O)C(O)=C(C(=O)c4cc5ccccc5o4)C3c3cccs3)sc2c1 (stereo not given) | - | - | 104 | - | - | -
CCOc1ccc(N2C(=O)CC(N(CCc3ccc(OC)cc3)C(=O)/C=C/C(=O)O)C2=O)cc1 (stereo not given) | - | - | - | - | - | -
CCC(=O)Nc1ccc(NC(=S)NC(=O)/C=C/c2ccco2)cc1 | - | - | - | - | - | -
O=C(N/N=C/c1cc([N+](=O)[O-])ccc1O)C(O)(c1ccccc1)c1ccccc1 | - | - | 51 | - | - | -
O=C(CSC1=NCCS1)NC(NC(=O)CSC1=NCCS1)c1ccccc1 | - | - | - | - | - | -
CC(C)(C)c1ccc(C(=O)NCC(=O)OCCN2C(=O)c3ccccc3C2=O)cc1 | - | - | - | . | - | -
Cc1nc2ccccn2c1C(=O)NN | - | - | - | - | - | -
COCCNC(=O)Cn1c(=O)n(Cc2ccc(C(=O)NCCc3ccc(OC)c(OC)c3)cc2)c(=O)c2ccccc21 | - | - | - | - | - | -
CCCCC[n+]1ccn(C2=C([O-])c3ccccc3C(=O)/C2=N\S(=O)(=O)c2ccc(Cl)cc2)c1 | - | - | 73 | - | - | -
CCCC[C@@H]1CNC(=S)N1CC1CCCCC1 | - | - | - | - | - | -
